We go through 1 compound from PubChem BioAssay (EPA / NIEHS).

Assay [1] has as its target zebrafish Estrogen Receptor (ER1), esr1 (gene 259252) (UniProt P57717). Nature of the assay: ATG_zfER1_XSP2: Attagene TRANS-FACTORIAL Multi-Species (XSP2) HepG2 Assay for zebrafish Estrogen Receptor (ER1) (AID 2283816). Summed up: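 HepG2 cells transiently transfected with a GAL4-UAS reporter and a chimeric zebrafish ER1-Gal4 construct, dosed 24 h. Reporter mRNA quantified by RT-PCR, labelling, HpaI digestion and capillary electrophoresis, relative to DMSO.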

Assay [2] relates to zebrafish Estrogen Receptor (ER2a), gene 317734. Nature of the assay: ATG_zfER2a_XSP2: Attagene TRANS-FACTORIAL Multi-Species (XSP2) HepG2 Assay for zebrafish Estrogen Receptor (ER2a) (AID 2283818).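 Also: hits raise reporter mRNA so AC50 reflects activation of zebrafish ER2a.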 Summed up: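 HepG2 cells transiently transfected with GAL4-UAS reporter units and chimeric zebrafish ER2a-Gal4, exposed 24 h; medium contains 3 nM 6-alpha-fluorotestosterone and 1.5 nM norgestrel. Reporter mRNA quantified by RT-PCR, HpaI digestion, capillary electrophoresis; gain versus DMSO.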

For assay [3], the system named is frog Estrogen Receptor (ER), gene 398734. Nature of the assay: ATG_frER1_XSP2: Attagene TRANS-FACTORIAL Multi-Species (XSP2) HepG2 Assay for frog Estrogen Receptor (ER) (AID 2283821).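 Also: hits raise reporter mRNA above DMSO baseline so potency means agonist or activator.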 The procedure, abridged:
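Steps: transfect HepG2 with multiple reporter transcription units; treat with chemical for 24 h; isolate RNA, reverse-transcribe, PCR-amplify, label with 6-FAM, digest with HpaI; resolve fragments by capillary electrophoresis. Signal is scored against DMSO.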

The test system of assay [4] is zebrafish Estrogen Receptor (ER2b), gene 317733. Nature of the assay: ATG_zfER2b_XSP2: Attagene TRANS-FACTORIAL Multi-Species (XSP2) HepG2 Assay for zebrafish Estrogen Receptor (ER2b) (AID 2283823).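 Also: fitted upward as reporter gain over DMSO so potency reflects activation.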 The procedure, abridged:
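Transcriptional induction measured as reporter mRNA (RT-PCR, fluorescent capillary electrophoresis) in transiently transfected HepG2 cells after 24 h dosing; DMSO served as negative control and baseline.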

A short description of assay [5]: ATG_M_32_XSP2: Attagene TRANS-FACTORIAL Multi-Species (XSP2) HepG2 Assay for M19 Transcription Factor (Internal Marker) (AID 2283826). The procedure, abridged:
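An internal background marker among multiplexed transfected reporters in HepG2 liver cells was measured 24 h after dosing. Androgen receptor stimulation came from 3 nM 6-alpha-fluorotestosterone and 1.5 nM norgestrel.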

The subject of assay [6] is frog Estrogen Receptor (ER2), gene 100174814. Nature of the assay: ATG_frER2_XSP2: Attagene TRANS-FACTORIAL Multi-Species (XSP2) HepG2 Assay for frog Estrogen Receptor (ER2) (AID 2283828). The procedure, abridged:
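Multiplexed transactivation in HepG2: frog estrogen receptor fused to Gal4 drives a UAS reporter. Signal is reporter mRNA after 24 h treatment.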

In assay [7] the target is Peroxisome proliferator-activated receptor gamma (Homo sapiens) (UniProt P37231). Nature of the assay: ATG_hPPARg_XSP2: Attagene TRANS-FACTORIAL Multi-Species (XSP2) HepG2 Assay for human Peroxisome Proliferator-activated Receptor gamma (PPARg) (AID 2283829).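 Also: actives raise reporter mRNA above DMSO so AC50 reflects PPARg activation.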 The procedure, abridged: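 Human HepG2 cells carried transiently transfected Gal4 reporter units and were treated with chemical for 24 h alongside androgen-receptor stimulants (3 nM 6-alpha-fluorotestosterone, 1.5 nM norgestrel). Reporter transcripts were detected by RT-PCR with capillary electrophoresis, analysed in the positive direction against DMSO.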
Sequence of Peroxisome proliferator-activated receptor gamma (Homo sapiens) (P37231 whole entry, looked up, the tested form may be a part): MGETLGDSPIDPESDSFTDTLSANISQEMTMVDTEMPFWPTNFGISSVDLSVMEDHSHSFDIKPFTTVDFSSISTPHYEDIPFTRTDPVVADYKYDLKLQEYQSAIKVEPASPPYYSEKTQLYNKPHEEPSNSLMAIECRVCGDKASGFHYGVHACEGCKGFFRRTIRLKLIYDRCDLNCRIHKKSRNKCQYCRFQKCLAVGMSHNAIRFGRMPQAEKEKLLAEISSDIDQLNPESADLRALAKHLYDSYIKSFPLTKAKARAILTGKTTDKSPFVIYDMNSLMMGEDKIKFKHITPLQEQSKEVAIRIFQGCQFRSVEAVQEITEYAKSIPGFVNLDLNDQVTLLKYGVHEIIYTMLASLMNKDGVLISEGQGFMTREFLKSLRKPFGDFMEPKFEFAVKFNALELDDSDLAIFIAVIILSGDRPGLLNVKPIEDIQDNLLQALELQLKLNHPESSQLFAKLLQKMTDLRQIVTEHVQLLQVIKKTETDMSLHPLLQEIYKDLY

In assay [8] the target is mouse Peroxisome Proliferator-activated Receptor gamma (PPARg), Pparg (gene 19016) (UniProt P37238). Nature of the assay: ATG_mPPARg_XSP2: Attagene TRANS-FACTORIAL Multi-Species (XSP2) HepG2 Assay for mouse Peroxisome Proliferator-activated Receptor gamma (PPARg) (AID 2283830).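 Also: hits are gains in reporter mRNA above DMSO so AC50 marks activation.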 Summed up:
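HepG2 cells transiently transfected with GAL4-UAS reporter units for chimeric NR-Gal4 proteins including mouse PPARg, exposed 24 h; medium contained 3 nM 6-alpha-fluorotestosterone and 1.5 nM norgestrel. Reporter mRNA quantified by RT-PCR, HpaI digestion and capillary electrophoresis, vs DMSO.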

Assay [9] concerns the target zebrafish Thyroid Hormone Receptor alpha (TRa), thraa (gene 30670) (UniProt Q98867). Nature of the assay: ATG_zfTRa_XSP2: Attagene TRANS-FACTORIAL Multi-Species (XSP1) HepG2 Assay for zebrafish Thyroid Hormone Receptor alpha (TRa) (AID 2283832).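 Also: actives raise zebrafish TRa-Gal4 reporter transcript above DMSO baseline.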 Summed up:
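HepG2 transiently transfected with GAL4-UAS reporter units and chimeric zebrafish TRa-Gal4; reporter mRNA quantified after 24 h dosing by RT-PCR, HpaI digestion and capillary electrophoresis fluorescence. Gain of signal vs DMSO; XSP2 medium contains 3 nM 6-alpha-fluorotestosterone, 1.5 nM norgestrel.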

In assay [10] the test system is zebrafish Peroxisome Proliferator-activated Receptor gamma (PPARg), gene 557037. Nature of the assay: ATG_zfPPARg_XSP2: Attagene TRANS-FACTORIAL Multi-Species (XSP2) HepG2 Assay for zebrafish Peroxisome Proliferator-activated Receptor gamma (PPARg) (AID 2283833).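 Also: actives increase reporter signal over DMSO so AC50 reflects activation.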 The procedure, abridged: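 HepG2, transient MRTU transfection, 24 h compound; zfPPARg-GAL4 reporter mRNA by RT-PCR + capillary electrophoresis; gain-of-signal vs DMSO.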

Assay [11] relates to turtle Thyroid Hormone Receptor, alpha (TRa), gene 101949057. Put plainly: ATG_trTRa_XSP2: Attagene TRANS-FACTORIAL Multi-Species (XSP1) HepG2 Assay for turtle Thyroid Hormone Receptor, alpha (TRa) (AID 2283834).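 Also: hits raise reporter mRNA over the DMSO baseline so AC50 marks activators.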 Summed up: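 Multiplexed TRANS reporter assay; HepG2 carrying NR-Gal4 constructs treated 24 h. mRNA of the GAL4-UAS reporter quantified via labelled RT-PCR fragments on a genetic analyzer, vs DMSO negative control.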

Assay [12] is described as follows: ATG_M_61_XSP2: Attagene TRANS-FACTORIAL Multi-Species (XSP2) HepG2 Assay for M61 Transcription Factor (Internal Marker) (AID 2283835; active = hit-call score of the fitted dose curve at least 0.9, where 1 is the maximum; inactive = score below 0.9;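 also: reporter mRNA of an internal background marker read by RT-PCR and capillary electrophoresis; active means a rise in signal above the DMSO baseline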). The procedure, abridged:
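First, HepG2 cells are transfected with reporter units under GAL4-UAS control. Next, chemicals are applied for 24 h. Then total RNA is reverse-transcribed, amplified, fluorescently labelled and sized by capillary electrophoresis, with gain of signal scored against DMSO.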

In assay [13] the target is zebrafish Thyroid Hormone Receptor beta (TRb), thrb (gene 30607) (UniProt Q9PVE4). Nature of the assay: ATG_zfTRb_XSP2: Attagene TRANS-FACTORIAL Multi-Species (XSP1) HepG2 Assay for zebrafish Thyroid Hormone Receptor beta (TRb) (AID 2283836). The procedure, abridged:
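HepG2 cells transiently transfected with chimeric zebrafish TRb-GAL4 reporter units, dosed 24 h with 3 nM 6-alpha-fluorotestosterone and 1.5 nM norgestrel present. Reporter mRNA quantified by RT-PCR and capillary electrophoresis; gain fitted against DMSO.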

The target in assay [14] is human Thyroid hormone Receptor alpha (TRa), THRA (gene 7067) (UniProt P10827). Put plainly: ATG_hTRa_XSP2: Attagene TRANS-FACTORIAL Multi-Species (XSP2) HepG2 Assay for human Thyroid hormone Receptor alpha (TRa) (AID 2283838). The procedure, abridged: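 HepG2 cells were transiently transfected with GAL4-UAS reporter units for chimeric human TRa-Gal4 and dosed for 24 hours, with 3 nM 6-alpha-fluorotestosterone and 1.5 nM norgestrel present. Reporter mRNA was quantified by RT-PCR, FAM labelling and capillary electrophoresis, with gain of signal fitted versus DMSO.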
Sequence of human Thyroid hormone Receptor alpha (TRa), THRA (gene 7067) (P10827 whole entry, looked up, the tested form may be a part): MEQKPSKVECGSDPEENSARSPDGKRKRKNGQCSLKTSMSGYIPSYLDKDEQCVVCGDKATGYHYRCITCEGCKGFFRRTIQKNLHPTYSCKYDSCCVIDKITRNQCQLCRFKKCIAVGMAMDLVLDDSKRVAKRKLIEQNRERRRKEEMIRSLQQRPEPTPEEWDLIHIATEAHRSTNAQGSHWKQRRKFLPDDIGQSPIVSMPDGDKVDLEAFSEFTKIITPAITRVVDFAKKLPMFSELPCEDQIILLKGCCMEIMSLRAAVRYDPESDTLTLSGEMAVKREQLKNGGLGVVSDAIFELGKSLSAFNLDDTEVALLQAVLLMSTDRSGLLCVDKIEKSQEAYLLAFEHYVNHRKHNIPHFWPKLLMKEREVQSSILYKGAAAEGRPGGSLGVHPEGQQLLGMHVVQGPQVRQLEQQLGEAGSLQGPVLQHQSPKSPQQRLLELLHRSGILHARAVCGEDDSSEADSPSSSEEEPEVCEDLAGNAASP

The target in assay [15] is frog Thyroid hormone Receptor alpha (TRa), thra-a (gene 397942) (UniProt P15204). Nature of the assay: ATG_frTRa_XSP2: Attagene TRANS-FACTORIAL Multi-Species (XSP2) HepG2 Assay for frog Thyroid hormone Receptor alpha (TRa) (AID 2283839). Summed up:
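Chimeric frog TRα-GAL4 activity in human liver cells measures reporter transcript induction 24 h post-dose. Detection uses RT-PCR, HpaI-digested labelled products and fluorescence capillary electrophoresis; DMSO serves as negative control.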

Assay [16] deals with human Thyroid hormone Receptor beta (TRb), THRB (gene 7068) (UniProt P10828). Put plainly: ATG_hTRb_XSP2: Attagene TRANS-FACTORIAL Multi-Species (XSP2) HepG2 Assay for human Thyroid hormone Receptor beta (TRb) (AID 2283840).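 Also: actives raise reporter mRNA so potency reflects agonist-like gain of signal.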 The procedure, abridged: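 Gain-of-signal reporter transcription, referenced to DMSO, was measured in transiently transfected HepG2 after 24 h exposure; labeled RT-PCR products were resolved by capillary electrophoresis. Assay medium included 3 nM 6-alpha-fluorotestosterone and 1.5 nM norgestrel.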
Sequence of human Thyroid hormone Receptor beta (TRb), THRB (gene 7068) (P10828 whole entry, looked up): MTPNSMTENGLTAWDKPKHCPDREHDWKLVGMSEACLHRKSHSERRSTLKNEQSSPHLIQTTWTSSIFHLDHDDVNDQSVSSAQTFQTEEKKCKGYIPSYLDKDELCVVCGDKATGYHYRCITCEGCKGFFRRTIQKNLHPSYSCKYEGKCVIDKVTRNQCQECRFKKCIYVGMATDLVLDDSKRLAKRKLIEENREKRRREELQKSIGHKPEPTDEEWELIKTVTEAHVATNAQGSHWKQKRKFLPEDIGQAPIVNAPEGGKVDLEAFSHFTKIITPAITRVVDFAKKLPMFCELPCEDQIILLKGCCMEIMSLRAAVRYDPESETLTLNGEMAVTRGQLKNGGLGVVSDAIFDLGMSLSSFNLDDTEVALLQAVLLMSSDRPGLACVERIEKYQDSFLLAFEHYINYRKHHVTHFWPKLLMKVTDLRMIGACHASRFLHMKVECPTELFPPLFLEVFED

Assay [17] deals with DIO1 (gene 1733). Put plainly: CCTE_GLTED_hDIO1: CCTE's human Deiodinase 1 (DIO1) Inhibition Assay, Great Lakes Toxicology and Ecology Division (GLTED) Lab (AID 2283987).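 Also: isolated human DIO1 enzyme in a cell-free setup rather than cells; enzyme activity read as free iodide liberated from substrate via Sandell-Kolthoff colorimetry.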 Summed up: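 Chemicals are tested on human DIO1 without cells for 3 h. Uninhibited enzyme frees iodide, which speeds cerium(IV) reduction by arsenic and is read by spectrophotometry.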
For assay [18], the system named is DIO2 (gene 1734). Nature of the assay: CCTE_GLTED_hDIO2: CCTE's human Deiodinase 2 (DIO2) Inhibition Assay, Great Lakes Toxicology and Ecology Division (GLTED) Lab (AID 2284050). Summed up: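 Cell-free human DIO2 incubated 3 h with chemical; liberated iodide quantified by Sandell-Kolthoff absorbance. Triplicate plates; loss of signal fitted vs DMSO.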
The subject of assay [19] is DIO3 (gene 1735). Put plainly: CCTE_GLTED_hDIO3: CCTE's human Deiodinase 3 (DIO3) Inhibition Assay, Great Lakes Toxicology and Ecology Division (GLTED) Lab (AID 2284055).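 Also: potency is for inhibition seen as loss of released iodide signal.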 The procedure, abridged: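 Human DIO3 from an adenovirus expression system is incubated 3 h with test chemical. Released iodide is quantified by Sandell-Kolthoff absorbance, in triplicate plates. Loss of signal is fitted relative to DMSO.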

The test system of assay [20] is IYD (gene 389434). Nature of the assay: CCTE_GLTED_hIYD: CCTE's human Iodotyrosine Deiodinase (xIYD) Inhibition Assay, Great Lakes Toxicology and Ecology Division (GLTED) Lab (AID 2284317).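 Also: cell-free human IYD enzyme made in baculovirus insect cells; iodide freed from monoiodotyrosine measured by cerium arsenite color change at 420 nm.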 Summed up: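 hIYD: baculovirus-expressed human IYD deiodinated monoiodotyrosine for 3 h with test chemical; free iodide was measured by Sandell-Kolthoff absorbance at 420 nm and normalized to MNT and DMSO/NaOH controls.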

Records with an inconclusive call do not appear. The source made the active and inactive calls. The calls were made as follows, unless noted: active = hit-call score of the fitted dose curve at least 0.9, where 1 is the maximum; inconclusive = response in the unintended direction; inactive = score below 0.9.

Sequence of zebrafish Thyroid Hormone Receptor alpha (TRa), thraa (gene 30670) (Q98867 whole entry, looked up, the tested form may be a part): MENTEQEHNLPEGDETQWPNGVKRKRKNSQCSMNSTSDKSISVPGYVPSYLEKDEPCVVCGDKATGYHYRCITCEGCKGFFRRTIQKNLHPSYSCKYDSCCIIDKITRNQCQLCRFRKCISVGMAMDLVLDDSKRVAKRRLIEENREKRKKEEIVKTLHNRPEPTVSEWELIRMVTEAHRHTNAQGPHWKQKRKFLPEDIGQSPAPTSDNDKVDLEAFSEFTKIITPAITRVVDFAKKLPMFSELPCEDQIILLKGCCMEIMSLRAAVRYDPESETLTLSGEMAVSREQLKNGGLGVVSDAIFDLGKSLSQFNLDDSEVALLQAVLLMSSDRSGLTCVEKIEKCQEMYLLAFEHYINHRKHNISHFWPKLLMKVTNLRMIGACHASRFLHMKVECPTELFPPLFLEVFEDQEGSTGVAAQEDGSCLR
Sequence of zebrafish Thyroid Hormone Receptor beta (TRb), thrb (gene 30607) (Q9PVE4 whole entry, looked up, the tested form may be a part): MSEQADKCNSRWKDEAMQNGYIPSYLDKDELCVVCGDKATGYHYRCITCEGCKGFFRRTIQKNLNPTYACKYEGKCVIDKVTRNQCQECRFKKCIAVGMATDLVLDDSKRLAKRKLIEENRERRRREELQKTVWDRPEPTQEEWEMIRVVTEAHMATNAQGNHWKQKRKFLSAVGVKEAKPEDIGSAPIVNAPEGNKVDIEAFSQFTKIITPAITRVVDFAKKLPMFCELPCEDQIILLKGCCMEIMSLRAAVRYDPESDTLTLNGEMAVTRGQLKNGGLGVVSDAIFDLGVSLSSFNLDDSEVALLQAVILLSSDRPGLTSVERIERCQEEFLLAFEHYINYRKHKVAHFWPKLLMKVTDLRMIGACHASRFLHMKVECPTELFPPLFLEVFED
Sequence of zebrafish Estrogen Receptor (ER1), esr1 (gene 259252) (P57717 whole entry, looked up, the tested form may be a part): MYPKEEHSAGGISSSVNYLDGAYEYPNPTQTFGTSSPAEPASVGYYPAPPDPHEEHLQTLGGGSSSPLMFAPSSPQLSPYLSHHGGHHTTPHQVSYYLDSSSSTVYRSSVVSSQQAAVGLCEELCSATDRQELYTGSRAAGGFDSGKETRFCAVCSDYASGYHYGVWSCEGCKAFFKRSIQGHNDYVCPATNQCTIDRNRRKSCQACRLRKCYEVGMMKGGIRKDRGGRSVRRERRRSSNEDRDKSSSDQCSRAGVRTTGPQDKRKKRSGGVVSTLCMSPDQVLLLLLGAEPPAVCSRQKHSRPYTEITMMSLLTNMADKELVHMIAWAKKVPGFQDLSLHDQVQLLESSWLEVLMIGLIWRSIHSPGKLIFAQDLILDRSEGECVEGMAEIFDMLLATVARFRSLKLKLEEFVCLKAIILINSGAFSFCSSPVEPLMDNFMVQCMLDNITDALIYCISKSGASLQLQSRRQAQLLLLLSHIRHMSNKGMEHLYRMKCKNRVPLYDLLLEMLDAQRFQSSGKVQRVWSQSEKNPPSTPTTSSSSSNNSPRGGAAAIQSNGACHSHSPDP
Sequence of frog Thyroid hormone Receptor alpha (TRa), thra-a (gene 397942) (P15204 whole entry, looked up, the tested form may be a part): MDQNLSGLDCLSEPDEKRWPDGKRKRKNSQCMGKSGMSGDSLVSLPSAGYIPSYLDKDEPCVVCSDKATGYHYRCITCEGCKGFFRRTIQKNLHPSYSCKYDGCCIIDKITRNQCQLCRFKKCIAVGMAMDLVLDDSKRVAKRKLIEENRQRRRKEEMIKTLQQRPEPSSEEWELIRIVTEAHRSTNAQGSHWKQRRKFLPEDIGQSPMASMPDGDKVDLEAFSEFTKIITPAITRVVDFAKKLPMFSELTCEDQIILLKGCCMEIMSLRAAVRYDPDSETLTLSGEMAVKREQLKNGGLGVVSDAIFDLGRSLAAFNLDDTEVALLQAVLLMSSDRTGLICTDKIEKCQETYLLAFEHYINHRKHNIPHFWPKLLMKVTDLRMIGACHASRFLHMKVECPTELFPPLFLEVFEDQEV
Sequence of mouse Peroxisome Proliferator-activated Receptor gamma (PPARg), Pparg (gene 19016) (P37238 whole entry, looked up, the tested form may be a part): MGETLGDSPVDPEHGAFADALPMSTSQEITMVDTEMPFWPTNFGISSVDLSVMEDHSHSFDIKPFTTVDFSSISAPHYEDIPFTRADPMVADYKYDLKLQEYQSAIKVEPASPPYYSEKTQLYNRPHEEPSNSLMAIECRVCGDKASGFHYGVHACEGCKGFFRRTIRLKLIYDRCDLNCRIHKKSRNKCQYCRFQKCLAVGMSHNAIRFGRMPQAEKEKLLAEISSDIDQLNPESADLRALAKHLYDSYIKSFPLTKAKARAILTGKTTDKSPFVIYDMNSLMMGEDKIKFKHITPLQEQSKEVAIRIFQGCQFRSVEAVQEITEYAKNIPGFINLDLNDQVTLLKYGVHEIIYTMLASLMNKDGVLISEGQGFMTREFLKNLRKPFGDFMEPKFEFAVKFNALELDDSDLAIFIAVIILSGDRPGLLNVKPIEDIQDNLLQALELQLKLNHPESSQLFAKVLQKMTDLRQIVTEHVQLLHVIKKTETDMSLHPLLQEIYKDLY

Broadly, the AC50 is the midpoint of the concentration-response curve, whichever way the signal moves. Consider `CC(C)(c1cc(Cl)c(O)c(Cl)c1)c1cc(Cl)c(O)c(Cl)c1`, for which the outcome in assay [1], in assay [5], in assay [9], in [10], in assay [11] and in [12] was inactive. The outcome in assay [13], in [14], in assay [15] and in [16] was inactive. Besides, the AC50 is 1.62 µM (active) in [2]; 2.8 µM (active) in assay [3]; 25.7 µM (active) in assay [4]; 5.92 µM (active) in [6]; 3.94 µM (active) in assay [7]; 3.81 µM (active) in assay [8]. The AC50 was 73.9 µM (active) in [17], 94.3 µM (active) in [18], 41.8 µM (active) in assay [19] and 100 µM (active) in assay [20].
